Assay results: PubChem BioAssay AID624273 (Broad Institute, 2012)
The campaign covered roughly 1,000 compounds. About 230 (23%) were called active. Not shown: some 1% with an inconclusive outcome. The list shows a part of the results. Results with a measured potency or affinity are listed apart. Unmarked numbers belong to inactive results. No rule for the calls is given here.

Molecular target: Long-chain-fatty-acid--AMP ligase FadD28 (Mycobacterium tuberculosis (strain ATCC 25618 / H37Rv)) (UniProt P9WQ59)
Sequence (P9WQ59 whole entry, looked up): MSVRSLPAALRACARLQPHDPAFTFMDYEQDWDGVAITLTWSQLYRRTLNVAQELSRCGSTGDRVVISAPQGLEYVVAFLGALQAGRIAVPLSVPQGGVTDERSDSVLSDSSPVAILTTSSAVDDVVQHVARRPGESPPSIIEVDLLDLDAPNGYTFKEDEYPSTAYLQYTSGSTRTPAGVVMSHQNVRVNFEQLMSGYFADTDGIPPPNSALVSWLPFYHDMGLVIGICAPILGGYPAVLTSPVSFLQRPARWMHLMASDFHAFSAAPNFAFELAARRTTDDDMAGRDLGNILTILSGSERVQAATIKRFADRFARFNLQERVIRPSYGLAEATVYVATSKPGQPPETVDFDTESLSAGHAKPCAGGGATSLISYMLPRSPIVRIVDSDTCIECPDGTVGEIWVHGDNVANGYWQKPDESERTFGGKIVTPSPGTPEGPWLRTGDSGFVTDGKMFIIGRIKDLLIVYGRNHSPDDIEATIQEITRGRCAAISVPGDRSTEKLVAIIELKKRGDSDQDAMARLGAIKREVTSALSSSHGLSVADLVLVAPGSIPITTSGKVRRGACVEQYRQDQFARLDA
Assay: inhibitors of FadD28 bisubstrate probe binding, dose response, biochemical, fluorescence polarization, cherry-pick (AID 624273)
Conditions: series mostly up to 50 µM; activity change, negative = inhibition: at the top concentration

Compared with `Cc1nn(C(=O)c2ccco2)c(C)c1Br`, `CCOC(=O)Cn1cc(C(=O)c2ccco2)c2ccccc21` is higher in “activity change, negative = inhibition” value: -1.79% for the first, 5.76% for the second.

First: Cc1cc(NC(=O)Nc2cccc3ccccc23)no1
Second: COc1ccccc1NC(=O)Nc1cccc(C)n1
The “activity change, negative = inhibition” value of the first is higher: -3.52% for the first, -5.5% for the second.

First: COc1ccc2nc(-c3ccc(F)cc3)sc2c1
Second: COc1cccc(C(=O)NCc2ccccc2OC)c1
The “activity change, negative = inhibition” value of the first is higher: 0.629% for the first, -1.19% for the second.

First: Cc1ccc(C(=O)NN2C(=O)/C(=C/c3cccn3C)SC2=S)cc1
Second: CC(=O)NN1C(=O)/C(=C\c2ccc(Br)o2)SC1=S
The “activity change, negative = inhibition” value of the first is higher: -1.32% for the first, -22% for the second.

First: O=C(NC(=S)NCc1nc2ccccc2[nH]1)c1ccccc1F
Second: O=C(CSc1nc2ccccc2[nH]1)NC1CCCc2ccccc21 (centres undefined)
The “activity change, negative = inhibition” value of the first is lower: -0.845% for the first, 2.68% for the second.

Compared with `C=CCSc1nc(=O)n2cccc(C)c2n1`, `CCOC(=O)CSc1nc(C)c2ccccc2n1` is lower in “activity change, negative = inhibition” value: -3.79% for the first, -4.24% for the second.

First: c1ccc(-c2cnn3c(-c4ccccc4)c(-c4ccccc4)nc3n2)cc1
Second: O=C(COc1ccccc1-c1ccccc1)NCc1cccc(Cl)c1
The “activity change, negative = inhibition” value of the first is higher: -0.288% for the first, -0.734% for the second.

First: COc1ccc(CNCCc2ccc3c(c2)OCO3)cc1Br
Second: COc1ccc(S(=O)(=O)N(C)C[C@H]2Oc3ccc(NC(=O)Nc4ccc5c(c4)OCO5)cc3C(=O)N([C@H](C)CO)C[C@@H]2C)cc1
The “activity change, negative = inhibition” value of the first is higher: -4.77% for the first, -13.2% for the second.

Going from `CC(C)(C)c1ccc(NC(=O)C(=O)C2C(=O)Nc3ccccc32)cc1` (centres undefined) to `CC(C)c1ccc(NC(=O)CCCC(=O)NCCc2ccccc2)cc1`, the “activity change, negative = inhibition” value falls from -1.66% to -4.77%.

First: COC(=O)c1c(N(S(C)(=O)=O)S(C)(=O)=O)sc2c1CCN(c1ncc(C(F)(F)F)cc1Cl)C2
Second: CCOC(=O)c1ccc(NS(=O)(=O)c2ccc3c(c2)NC(=O)CCS3)cc1
The “activity change, negative = inhibition” value of the first is higher: 2.06% for the first, -11.2% for the second.

Going from `CCOC(=O)C1=C(C)OC(N)=C(C#N)C1c1cc(F)ccc1F` (centres undefined) to `Cc1cc(-n2c(C)cc(C(=O)COc3ccc(F)c(F)c3)c2C)no1`, the “activity change, negative = inhibition” value falls from -0.975% to -2.54%.

Compared with `Cc1cc(C)n2nc3nc(N4CCCC4)nc(-c4ccccc4)c3c2n1`, `COc1ccccc1C(=O)COC(=O)c1nc2nc(C)cc(C)n2n1` is lower in “activity change, negative = inhibition” value: -2.65% for the first, -5.13% for the second.

First: O=C(CSc1nc2ccsc2c(=O)n1Cc1ccc(C(=O)O)cc1)NCc1ccco1
Second: Cc1ccccc1CS(=O)(=O)Cc1ccc(C(=O)NCc2ccco2)o1
The “activity change, negative = inhibition” value of the first is lower: -3.94% for the first, -2.3% for the second.

Compared with `Cc1nn(CCc2nn[nH]n2)c2nc(-c3ccc(C4CCCCC4)cc3)cc(C(F)(F)F)c12`, `COc1ccc(N(CC(=O)NC2CCCCC2)C(=O)CCC(=O)Nc2nc(C)cs2)cc1` is higher in “activity change, negative = inhibition” value: -13.7% for the first, -4.81% for the second.

Going from `CCOC(=O)c1[nH]nc2c1C(=O)N(CC)C2=O` to `COc1ccc2c(c1OC)C(=O)N1C2SC(C)(C)[C@H]1C(=O)NCCCOC(C)C` (some centres undefined), the “activity change, negative = inhibition” value falls from 5.22% to -1.76%.

First: COc1ccc(OCC(=O)NNC(=O)C(=O)N2CCCC2)cc1
Second: COc1ccc(C(=O)NNC(=O)C(=O)N2CCCCC2)cc1OC
The “activity change, negative = inhibition” value of the first is lower: -2.89% for the first, -1.68% for the second.

Going from `O=C(CSc1nnc(CNC(=O)C23CC4CC(CC(C4)C2)C3)n1-c1ccccc1)Nc1ccc(F)cc1` to `O=C(COc1ccccc1)Nc1ccc(CN2CCCCC2)cc1`, the “activity change, negative = inhibition” value rises from -3.94% to -0.991%.

First: CCCCCCCCCCCCC(=O)CCCCC(=O)O
Second: CCCCc1c(O)nc(SCC(=O)N2CCOCC2)n(-c2ccc(OC)cc2)c1=O
The “activity change, negative = inhibition” value of the first is lower: -11.5% for the first, -7.17% for the second.

Going from `COc1ccc(OC)c(NC(=O)c2nnn(CCc3ccccc3)c2N)c1` to `COc1cccc(NC(=O)Cn2nnc(C(=O)Nc3ccccc3)c2N)c1`, the “activity change, negative = inhibition” value falls from -5.48% to -12.1%.

Going from `COc1ccc(N2CC(C(=O)Nc3cccnc3)CC2=O)cc1` (centres undefined) to `COc1ccc(CN2CCC(C(=O)Nc3ccc(Oc4cccnc4)cc3)CC2)c(C)c1C`, the “activity change, negative = inhibition” value rises from -4.29% to -2.98%.

Going from `O=C(Nc1ccc(Cc2ccncc2)cc1)C1CCC(N2C(=O)C3C4C=CC(C4)C3C2=O)CC1` (centres undefined) to `Cc1ccc(NC(=O)CN(C)C(=O)c2cc(-c3ccco3)nc3ccccc23)cc1`, the “activity change, negative = inhibition” value falls from -6.15% to -8.04%.

Going from `CCOC(=O)c1ccc(Nc2cc(C)nc(-c3ccccc3O)n2)cc1` to `CCOC(=O)C1CCCN(C(=O)c2cc(Nc3ccc(OC)c(OC)c3)nc3ccccc23)C1` (centres undefined), the “activity change, negative = inhibition” value falls from 4.75% to -19.4%.

Compared with `COc1cc2[nH]c(Cl)c([N+](=O)[O-])c2cc1OC`, `COc1ccc(OC)c(NC(=O)NNC(=O)c2cc3occc3[nH]2)c1` is higher in “activity change, negative = inhibition” value: -4.27% for the first, -1.69% for the second.

First: CCC1CCC(C(=O)NNC(=O)c2cc(-c3ccco3)[nH]n2)CC1 (centres undefined)
Second: CCOC(=O)C1CCCN(C(=O)C2c3ccccc3Oc3ccccc32)C1 (centres undefined)
The “activity change, negative = inhibition” value of the first is higher: 6.66% for the first, -3.5% for the second.

Compared with `CCOc1ccc(-c2nnc(SCC(=O)N3CCCC3)o2)cc1`, `Cc1cccc(OCC(=O)N2CCN(C(=O)Cc3ccccc3)CC2)c1` is lower in “activity change, negative = inhibition” value: 0.57% for the first, -6.77% for the second.

First: Cn1c(=O)c2c(ncn2Cc2ccc(Cl)cc2)n(C)c1=O
Second: O=C(Cn1c(=O)oc2ccccc21)Nc1cccc(Cl)c1
The “activity change, negative = inhibition” value of the first is lower: -4.35% for the first, 0.08% for the second.

Compared with `COc1ccc2c(C)cc(SCC(=O)N(C)C3CCS(=O)(=O)C3)nc2c1` (centres undefined), `COC(=O)c1cc2oc(C)cc2n1CC(=O)N(C)c1ccccc1` is lower in “activity change, negative = inhibition” value: 10.8% for the first, -5.85% for the second.

Compared with `Cc1ccccc1Nc1ccc([N+](=O)[O-])cn1`, `Cn1ccc(C(=O)NC(=S)Nc2ccc([N+](=O)[O-])cc2O)n1` is lower in “activity change, negative = inhibition” value: 0.292% for the first, -9.47% for the second.

First: O=C(COC(=O)c1ccccc1NC(=O)c1ccco1)Nc1ncc(Cl)cc1Cl
Second: CC(=O)c1cccc(NC(=O)COC(=O)c2ccccc2C)c1
The “activity change, negative = inhibition” value of the first is higher: -1.69% for the first, -1.82% for the second.

Going from `O=C(NCc1n[nH]c(=S)n1-c1ccccc1)c1ccco1` to `COc1cc(/C=N/NC(=O)Cn2nc([N+](=O)[O-])cc2C)cc(Br)c1OCc1ccccc1`, the “activity change, negative = inhibition” value rises from -3.99% to -0.747%.

Compared with `COc1cccc(NCc2cc(=O)oc3cc(-c4ccccc4)c(O)cc23)c1`, `COc1cccc(OCCn2cc(/C=N/NC(=O)c3ccncc3)c3ccccc32)c1` is higher in “activity change, negative = inhibition” value: -4.19% for the first, -1% for the second.

First: COc1ccc(C(=O)COC(=O)CNS(=O)(=O)c2ccc(C)cc2)cc1
Second: COc1ccc(CC(=O)OCC(=O)NC(=O)NC23CC4CC(CC(C4)C2)C3)cc1
The “activity change, negative = inhibition” value of the first is higher: -11.6% for the first, -18.2% for the second.

First: COc1ccc(-c2cc(C)no2)cc1S(=O)(=O)N(C)c1cccc(C)c1
Second: CCc1nc(C)cn1S(=O)(=O)c1cc(C)c(OC)c(C)c1C
The “activity change, negative = inhibition” value of the first is lower: -6.11% for the first, -6.02% for the second.

First: CCCSC1=N/C(=C\C=C\c2ccco2)C(=O)S1
Second: Cc1cccc(-n2c(O)c(C=NCCCN3CCOCC3)c3ccccc3c2=O)c1
The “activity change, negative = inhibition” value of the first is higher: -0.768% for the first, -1.13% for the second.

With `CC(C)(C)NC(=O)Cn1nnc(-c2ccccc2Cl)n1` the “activity change, negative = inhibition” value was -0.253%.
